A selection: hits, their analogues and other compounds. The true share with any hit is near 6%.
D1 potentiator = human D1 dopamine receptor positive modulation | HEK293 TREx D1 cells, calcium flux, dopamine EC20 potentiation | potentiation, % at 10 µM | P21728 | 360,000 tested, 0.036% active; in the data active means potentiation above about 30%; further: 0% is about no effect
Target sequence (P21728 whole entry, looked up): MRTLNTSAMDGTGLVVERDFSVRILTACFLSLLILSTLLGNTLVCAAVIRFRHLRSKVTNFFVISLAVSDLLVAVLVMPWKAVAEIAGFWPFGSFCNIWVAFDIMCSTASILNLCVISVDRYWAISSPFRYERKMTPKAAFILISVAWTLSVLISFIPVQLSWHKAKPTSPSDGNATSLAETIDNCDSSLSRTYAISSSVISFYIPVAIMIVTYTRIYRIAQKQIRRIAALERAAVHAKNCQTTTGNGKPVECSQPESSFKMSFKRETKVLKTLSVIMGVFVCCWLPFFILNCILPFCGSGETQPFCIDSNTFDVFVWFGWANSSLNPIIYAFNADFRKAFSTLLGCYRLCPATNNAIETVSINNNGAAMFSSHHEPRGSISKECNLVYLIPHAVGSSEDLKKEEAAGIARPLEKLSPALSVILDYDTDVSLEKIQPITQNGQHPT
DRD3 antagonist = antagonists of human D3 dopamine receptor; P35462; D3R cells, DiscoveRx beta-arrestin luminescence, antagonist mode; hits give low values; max response, negative = inhibition, %; 360,000 tested, 2.5% active; AID 652054; in the data active means max response below about -50%; inconclusive means no clear call, values can overlap the other calls; further: on the % scale 0 is the no-effect control and ±100 the full control effect
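Cells plated overnight at 1500 cells/well, then exposed to library compounds with dopamine controls for 90 minutes at 37 degrees C. DiscoveRx reagent added for 30–60 minutes at room temperature; luminescence read, quantitative HTS format.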
DRD3 agonist = agonists of human D3 dopamine receptor; P35462; D3R DiscoveRx beta-arrestin cells, luminescence, 90 min; max activation, %; 410,000 tested, 0.58% active; in the data active means max activation above about 30%; further: 0% is about no effect
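Cells at 1500/well, incubated overnight, then treated with pinned compounds (dopamine as control) for 90 min at 37 degrees C. DiscoveRx reagent added for 30 - 60 minutes at room temperature; luminescence read.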
D1 agonist = activates the human D1 dopamine receptor. P21728. HEK293 T-REx D1 cells, calcium flux, agonist mode. activation, % at 2 µM. 360,000 tested, 1% active. AID 504660; in the data active means activation above about 30%; further: 0% is about no effect
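Inducible HEK293 T-REx D1 cells, force-coupled to calcium signalling, were plated at 4000 cells/well with tetracycline and held overnight at 30 C. After no-wash calcium dye loading, compound-evoked calcium rise over 180 s flagged agonists.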
Chronic BCR inh = blocks chronic active B-cell receptor signaling | ABC-DLBCL IkBa-CBG/CBR reporter, luminescence ratio, 4 h | AID 493014 | 340,000 tested, 0.05% active | Potency, µM (highest dose often 46.1 µM), for the others: at the top dose activity change, negative = inhibition, hits mostly inhibitors; active means well fitted inhibition curve with a large enough effect in the signal ratio, with a control signal flat, not every such curve was filed as active; inconclusive means small, poorly fitted or top-dose-only effect, or effect the other way, or a change in a side signal; the % refers to the signal ratio;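 further: potency means the concentration at half of the fitted maximal effect; plate controls were basal doxycycline-induced cells for no effect and cells given 10 µM MG132 for full effect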
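Concentration-response series (up to 46 uM) were applied to TMD8 dual-reporter cells for 4 h at 37C with doxycycline. Green/red ratio, after filter-overlap correction, defined %Activity; red signal alone was normalised to basal cells and zero luminescence.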
D1 antag = antagonists of human D1 dopamine receptor; activity change, negative = inhibition, % at 10 µM; HEK293 TREx D1 cells, calcium flux, dopamine EC80; hits give low values; AID 504652; 360,000 tested, 3.2% active; P21728; in the data active means activity change below about -30%; further: on the % scale 0 is the no-effect control and ±100 the full control effect
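Tetracycline-induced HEK293 Trex D1 cells, force-coupled to calcium, dye-loaded; compounds added and read 180 s, then EC80 dopamine added and calcium flux tracked kinetically another 180 s.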
An asterisk follows results filed as active; ? = inconclusive; nt = not tested or not shown; ! = not confirmed by another sample.

SMILES	D1 potentiator	DRD3 antagonist	DRD3 agonist	D1 agonist	Chronic BCR inh	D1 antag
COC(=O)c1ccccc1NC(=O)CN1CCN(C23CC4CC(CC(C4)C2)C3)CC1	-1	-76*	-39	2	9%	-27
OCCC1CN(Cc2ccccc2O)CCN1CCCc1ccccc1 (stereo unspecified)	-8	-75*	-6	1	7%	20
C=CC(=O)N1C/C(=C/c2ccc(Cl)cc2)C(=O)/C(=C\c2ccc(Cl)cc2)C1	nt	?	-14	nt	nt	nt
CCOC(=O)c1sc2nc(NC(=O)C3CC3)sc2c1C	nt	-19	2	6	-14%	0
O=[N+]([O-])c1c(Nc2ccccn2)cc(Cl)c2nonc12	-4	-86*	-16	1	?	-2
Cc1nn2c(N3CCCC3)c3c(nc2c1-c1ccccc1)CCC3	-1	4	1	0	1%	0
O=C(Nc1cc(C(F)(F)F)ccc1Cl)C(O)Cc1ccccc1 (stereo unspecified)	-4	nt	nt	2	nt	22
COc1ccccc1NC(=O)NNC(=O)c1cc2ccccc2cc1O	-11	-24	-11	17	2%	-34*
CC(C)(CO)Nc1nc(Cl)nc(NC2CCCCC2)n1	0	-21	34*	1	?	-3
CCCCCCCCCc1ccc(OCCOCCO)cc1	nt	nt	11	nt	nt	nt
CC(C)NC(=O)c1cnc(N2CCN(c3ccccn3)CC2)c2ccccc12	-2	27	-4	7	12%	-19
COC(=O)c1ccc2nc(-c3ccccc3)c(Cc3ccccc3OC)n2c1	nt	-14	-10	nt	nt	nt
CN(C)/C=C/C(=O)c1cccc(Cl)c1	1	-15	1	6	10%	12
Cc1cc(C(O)c2ncc(-c3ccccc3)[nH]2)ccc1F (stereo unspecified)	nt	0	-16	nt	nt	nt
Cc1ccc(OCC(O)CN2CCN(Cc3ccc4c(c3)OCO4)CC2)cc1C (stereo unspecified)	-3	-16	-9	14	-3%	-7
Cc1cccc2cc(CN(Cc3ccco3)C(=O)c3ccncc3)c(=O)[nH]c12	2	?	3	1	-2%	-70*
CC(=O)Nc1ccc(NC(=O)CCCn2nc(C)c3sc4ccccc4c3c2=O)cc1	2	nt	-11	10	nt	4
O=C(OCc1nnc(-c2ccccc2)o1)c1cc(S(=O)(=O)N2CCOCC2)c(Cl)cc1Cl	-4	-55*	1	3	2%	-34*
C=CCn1c(N2CCN(c3ccc(OC)cc3)CC2)nc2c1c(=O)n(C)c(=O)n2C	-6	6	8	15	?	-38*
COc1ccc(NC(=O)C(=O)Nc2cccc3ccccc23)c(OC)c1	-1	5	6	7	?	-18
COc1ccccc1NS(=O)(=O)c1cccc(C(=O)N(C)Cc2cccs2)c1	3	-13	-3	13	13%	-20
O=C(NCCc1ccccc1)C(=O)NCC1(c2ccccc2)CCCC1	-8	5	-5	9	8%	-31*
COc1ccc(S(=O)(=O)N(CC(=O)O)c2ccc(C)cc2)cc1	3	8	-2	3	3%	-50*
Cc1c(C(=O)N2CCN(S(C)(=O)=O)CC2)oc2ccccc12	-6	-22	-3	3	?	-2
O=C(CN1C(=O)C2CCCCC2C1=O)Nc1cccc([N+](=O)[O-])c1 (stereo unspecified)	6	-6	-11	2	10%	-1
SMILES	D1 potentiator	DRD3 antagonist	DRD3 agonist	D1 agonist	Chronic BCR inh	D1 antag
N#CC1=C(N)NC(SCC(=O)O)=C(C#N)C12CCCC2	-2	1	-1	3	3%	-1
O=C(CSc1nc2[nH]ncc2c(=O)[nH]1)NCc1ccc(F)cc1	0	-50*	0	-1	3%	9
COc1cc(OC)c(OC)cc1/C=C/c1nc2cc3ccccc3cc2c(=O)n1-c1ccc(F)cc1F	2	nt	-3	42*	?	10
O=C(Nc1ccccc1)Nc1ccc(Cl)c(S(=O)(=O)N2CCOCC2)c1	-9	-51*	-11	28	0%	-11
Cc1cccn2c(=O)cc(COc3cccc(NC(=O)c4cccc(Cl)c4)c3)nc12	-3	nt	-12	-2	nt	-14
O=C1NC(=O)/C(=C/c2ccc(OS(=O)(=O)c3ccc(F)cc3F)cc2)N1	-1	-24	-10	6	14%	-31*
Cc1ccc(-n2nc(C)c3c(C)cc(=O)n(CC(=O)Nc4cccc(C)c4C)c32)cc1	-3	nt	-18	2	nt	16
Cc1ccc2c(c1)[nH]c1c(=O)n(CCC3=CCCCC3)cnc12	-6	nt	nt	1	4%	-32*
COc1ccc(N2CCN(C(=O)c3ccc4c(c3)[nH]c(=S)n3c5ccccc5nc43)CC2)cc1	-5	nt	nt	1	17%	-32*
Cc1[nH]c(C)c(S(=O)(=O)N2CCN(c3ccc(Cl)cc3)CC2)c1C(=O)N1CCCC1	0	4	1	0	0%	-34*
CCN(CC)c1ccc2c(c1)oc(=O)c1c(Cl)cc(=O)oc12	-5	-91*	-12	142*	-1%	-38*
O=C(CSc1ccc(-c2cccnc2)nn1)Nc1ccc(F)cc1	-1	-63*	-4	7	-2%	11
COC(=O)c1c(C)oc2ccc(N(C(C)=O)S(=O)(=O)c3ccccc3)cc12	-10	11	-29	2	-2%	-66*
Cc1cc(C)n2cc(CSCC(=O)O)nc2n1	-6	11	4	0	-3%	-35*
O=C1CC(c2ccco2)CC(O)=C1C=Nc1cc(Cl)ccc1O (stereo unspecified)	7	0	-9	9	-12%	-2
CCC(C)[C@H](N)c1nnc(SCc2ccc(Cl)c(Cl)c2)o1 (stereo partly specified)	-3	nt	-20	54*	nt	1
OC1(c2ccc(Cl)c(C(F)(F)F)c2)CCN(CCCC(c2ccc(F)cc2)c2ccc(F)cc2)CC1	nt	nt	-16	nt	nt	nt
CC1(C(=O)NS(C)(=O)=O)CCN1C(=O)Cc1ccc(-c2ccccc2)cc1 (stereo unspecified)	nt	13	5	nt	nt	nt
CCn1c(=O)c(C(=O)NNC(=O)c2ccccc2Cl)c(O)c2ccccc21	-4	-13	2	66*	?	16
CCCNC(=O)CN1C(=O)CSc2ccc(S(=O)(=O)N3CCC(C)CC3)cc21	-6	nt	-6	0	nt	-17

Compound activity from PubChem BioAssay.
